High-throughput results from PubChem.
Tgondii IFNg = T. gondii growth inhibition under IFN-gamma. AID 1259416. activity change, negative = inhibition, % (test concentration not listed). hit rate 3.8% among 69,000. Toxoplasma gondii growth in IFN-gamma-treated host cells; hits give low values; in the data active = activity change below about -70%, passing the limit was not always enough;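 also: host cells are HeLa cells infected with Toxoplasma gondii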
Hits are given with their value; 0 = inactive; ! = not confirmed by another sample. Shown is part of a subset that was picked to be rich in hits.

SMILES | Tgondii IFNg
Cc1ccc(C(=O)NCCc2sc(-c3ccc(Cl)cc3)nc2C)cc1 | -82
Cc1c(C(C)NC(=O)c2cccc(Nc3nc(-c4ccccn4)cs3)c2)cnn1C (stereo unspecified) | 0
CC(C)(O)C#Cc1cccc(C(=O)N2CC(c3ccncc3)C2)c1 | 0
CC1(C)CNC(=O)c2nc(CCCc3ccccc3)[nH]c2C1 | 0
O=C(CCn1nnc2ccccc21)Nc1nnc(-c2ccc3c(c2)OCO3)s1 | -103
CS(=O)(=O)N1Cc2[nH]nc(COCc3cccnc3)c2C1 | 0
COc1ccc(NC(=O)Cn2c(=O)ccc3cc(S(=O)(=O)N4CCCC4)ccc32)cc1 | 0
Cc1oc(C2CCN(C(=O)Nc3cccc(F)c3C)CC2)nc1C(=O)N1CCCC1 | -81.3
CCOC(=O)c1c(-c2ccccc2)noc1C(C)=O | 0
C#C[C@]1(O)CCC2C3CCC4=Cc5oncc5C[C@]4(C)C3CC[C@@]21C (stereo partly specified) | -73.7!
COc1ccc(Cl)cc1NC(=O)Cn1c(=O)cc(C(=O)N2CCOCC2)c2ccccc21 | 0
O=C(CSc1nc2[nH]c(=O)cc(O)c2s1)Nc1ccc(Cl)c(C(F)(F)F)c1 | 0
Cc1scc(C(=O)NCC2CCC(c3ncc(Cl)cc3-c3ccncc3)CC2)c1C (stereo unspecified) | -88
O=C(COc1ccccc1)N1CCC(c2cc3nc(C(F)(F)F)ccc3[nH]2)CC1 | 0
CCOC(=O)CC1C(=O)NCCN1Cc1ccoc1 (stereo unspecified) | 0
O=C(COc1ccc(Cl)cc1)N1CCC2(CC1)Nc1ccccc1-n1cccc12 | 0
CCCN(C/C=C/c1ccccc1)C(=O)c1c[nH]c2ccc(OC)cc2c1=O | 0
O=C(CC1SC(=Nc2ccccc2)NC1=O)Nc1ccccc1 (stereo unspecified) | 0
O=C(Cn1ncc2c(N3CCCC3)ncnc21)Nc1cccc(Cl)c1 | 0
Cc1cc2c(c(-c3ccc(Cl)cc3)c1)OC(CNC(=O)c1cc[n+]([O-])cc1)C2 (stereo unspecified) | 0
COc1ccc(Cl)cc1NC(=O)Nc1ccccc1 | -82.7
c1ccc(CN2Cc3nccn3CC(Cn3cccn3)C2)cc1 (stereo unspecified) | 0
COc1ccc(OC)c(CNC(=O)Cn2ncc3c(N4CCCCCC4)ncnc32)c1 | 0
Cc1nc(-c2ccc(Oc3ccc(C(F)(F)F)cn3)cc2)no1 | 0
COC(=O)c1c(NCc2ccc(SC)cc2)c2cccc(Cl)c2[nH]c1=O | -79
SMILES | Tgondii IFNg
COc1cccc2c1C(=O)c1c(O)c3c(c(O)c1C2=O)C[C@@](O)(C(=O)CO)C[C@@H]3O[C@H]1C[C@H](N)[C@@H](O)[C@H](C)O1 | -83.9
COc1ccccc1C(=O)N1CCC2(CC1)Nc1ccc(Cl)cc1-n1cccc12 | 0
CCCC(C)c1nnc(NC(=O)c2noc(C)c2COC)s1 (stereo unspecified) | 0
Cc1oc(C2CCN(C(=O)Nc3ccc(Cl)cc3)CC2)nc1C(=O)N1CCCC1 | 0
CCOC(=O)c1c(C)nc2ccccc2c1C(=O)O | 0
FC(F)(F)CCN1C[C@@H]2OCCN(c3cnccn3)[C@H]2C1 | 0
Cc1ccc(S(=O)(=O)Nc2ccc3c(c2)C(=O)N([C@@H](C)CO)C[C@H](C)[C@H](CN(C)S(=O)(=O)c2cccs2)OCCCC[C@H](C)O3)cc1 | -107.2
Cc1cc(-c2ccnc3c2ccn3C)c(=O)[nH]c1C | 0
C=CCn1cc([C@@H]2C[C@H](NC(C)=O)C[C@H](C3CCCCC3)O2)c(C)n1 | 0
Cc1nc(C(=O)N2CCC(CC(=O)O)CC2)co1 | 0
CCCCCCCCCCCCCCCC(=O)OC[C@H](COP(=O)(O)OCC[N+](C)(C)C)OC(=O)CCCCCCCCCCCCCCC | 0
OCc1ccc(CN(Cc2ccncc2)Cc2ccc(F)cc2)o1 | 0
Cc1nccc(-c2cc(O)cc(CCC3CCCCN3)c2)n1 (stereo unspecified) | 0
CO[C@H]1CN(C)C(=O)c2ccc(NC(=O)c3cccc(F)c3)cc2OC[C@@H](C)NC[C@@H]1C | 0
CC(C)Cc1ncc2c(n1)CN(C(=O)c1cccc(-c3ccco3)c1)C2 | 0
O=C(Cn1ncc2c(N3CCN(c4ccccc4)CC3)ncnc21)Nc1cccc(F)c1 | -85
COC(=O)Nc1nc2ccc(SC(C)C)cc2[nH]1 | 0
Cc1c(-c2ccccc2)n(CC(O)CN)c2ccccc12 (stereo unspecified) | 0
Cc1ccc(SC(=O)c2cc(C)n(-c3c(Cl)cc(Cl)cc3Cl)n2)cc1 | -100.0
CCOc1ccc(Nc2nc3ccccc3c(=O)s2)cc1 | 0
CN(C)C(=O)CN1CCOCC2(CCN(CC3CCOC3)CC2)C1 (stereo unspecified) | 0
CCN1C(=O)C2(CCOCC2)c2cc(NC(=O)c3cccn3C)ccc21 | 0
COc1ccc(-c2nc(CN3CCCC3c3ccccn3)c(C)o2)cc1 (stereo unspecified) | 0
O=C(CC1CCCC1)N1CCC2(CC1)Nc1ccc(Cl)cc1-n1cccc12 | 0
C/C=C/C(=O)Nc1ccccc1-c1ccc(-c2ccn[nH]2)cc1 | -93
SMILES | Tgondii IFNg
CCN(CC)c1ncnc2c1cnn2CC(=O)Nc1ccc(OC)cc1 | 0
O=C(c1ccoc1)N1CCC2OCCCC2(COCc2ccccn2)C1 (stereo unspecified) | 0
COc1ccc(C2(C(=O)N3CCCC(N(C)C)CC3)CCCC2)cc1 (stereo unspecified) | 0
Cc1ccc2c(c1C)-n1cccc1C1(CCN(C(=O)CCC3CCCC3)CC1)N2 | 0
CN(C)C(=O)CN1C[C@]23CN(Cc4cnn(C)c4)C[C@@H](C[C@@H]2S1(=O)=O)O3 | -108
COc1cc(C(F)(F)F)cc(C(F)(F)F)c1C(=O)Oc1ccc(Cl)cc1 | -95.6
CNc1cc(-c2ccc(CN)cn2)c2cc[nH]c2n1 | 0
CCCN1CCN(C(=O)c2nccn2C)CC(Cc2ccc(-c3ccccc3)cc2)C1=O (stereo unspecified) | 0
Clc1ccc(-c2nc(NC3CCN(Cc4ccccc4)CC3)c3ccccc3n2)cc1 | 0
CCOC(=O)c1coc(N2CC[C@@H](N3CCOCC3)[C@H](O)C2)n1 | 0
COCC(=O)NC1COCCC12CCN(S(C)(=O)=O)CC2 (stereo unspecified) | 0
Cc1cnc(N2CCc3ncnc(N4CCN(C)CC4)c3CC2)nc1 | 0
c1cncc(CN2CCC3(COCc4cnc(N5CCOCC5)nc43)C2)c1 (stereo unspecified) | 0
Cc1ccc(S(=O)(=O)N2CCC3(CC2)Nc2ccc(Cl)cc2-n2cccc23)cc1 | 0
CCCCCCCCS/C(=C/C#CCO)CO | 0
Cc1ccc2[nH]c3c(=O)n(CCc4cnc[nH]4)cnc3c2c1 | 0
CC1c2ncc(Cn3cccn3)n2CCN1Cc1cccs1 (stereo unspecified) | 0
CN(C)C(=O)CN1CCC2(CCCN2Cc2cnn(C)c2)CC1 | 0
Cc1cc(C)cc(C(=O)Nc2ccc(-c3nc(Cn4cccn4)c(C)o3)cc2)c1 | 0
Cc1[nH]c2ccc(CNC(=O)CCc3cnccn3)cc2c1C | 0
CCOCC1CN(C(=O)c2ccsc2)Cc2cn(CC3CC3)nc21 (stereo unspecified) | 0
CN(CCNC(=O)CCNC(=O)c1ccccc1F)S(C)(=O)=O | 0
CCc1cnc(N2[C@H](C#N)[C@H](c3ccc(C#Cc4ccccc4F)cc3)[C@@H]2CO)s1 | 0
CCc1[nH]c2c(CNS(=O)(=O)c3cn(C)c(C)n3)cc(C)cc2c1C | 0
Cn1ccnc1CN1CCOCC2(CC(CNc3ccccc3)CO2)C1 (stereo unspecified) | 0
COc1ccc(S(=O)(=O)Nc2ccc3c(c2)C(=O)N([C@@H](C)CO)C[C@@H](C)[C@@H](CN(C)S(=O)(=O)c2ccc(Cl)cc2)OCCCC[C@@H](C)O3)cc1 | -137
O=C(NC1(c2cccc(F)c2)CCCC1)c1ccc(S(=O)(=O)N2CCOCC2)cc1 | 0
COc1ccc(-c2nnn(C3CCN(C(=O)c4cnsc4)CC3)n2)cc1 | 0
